Test results from the supplement of paper PMC6555819.

Tested on: LXRb:RXRa (NR concentration 270 nM, RXRa partner concentration 90 nM)
Test: PBM binding z-score (relative to random genomic background probes); higher = stronger binding; sequences stand for … in GC…GCGATTGACAGCGTAGAATGAAGG
Protocol: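 Protein-binding microarray (Agilent 4x180K custom design, double-stranded 60-nt probes: 5' GC cap, 34-nt variable region, 24-nt constant primer region; full probe sequence given). Purified or IVT nuclear receptor:RXRα heterodimers (3:1 NR:RXRα, mostly 270:90 nM) or homodimers were incubated for 1 h in PBS with 2% milk and no ligand, then detected with Alexa488 antibodies. Fluorescence from o1-orientation probes (~5 replicates averaged) was converted to z-scores against 500 random hg19 background probes. Variable regions are seed direct-repeat (DR0–DR5) sites, all their single-nucleotide variants and half-site ablations.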

Sequence | PBM binding z-score
CCTTACGGGTCAAGGTTATAGCCCGGGTGGTACG | 2.84
CCTGCGAGGTCATGGTCAGCTAATCTACAGTATG | 4.6
CGAACTAGGTCATCCAGGACCGTGAATACATTGA | 1.72
CCTGCTAGGTCATGGTCAGCGAATCTACAGTATG | 1.54
TAGCCTAGGTCATGGGCCAGTGTACCACGCGAAC | 2.46
TCTTGTAGGTCAATAGAGGTTAAGAAAGTGCGCT | 5.11
ATATGTAGGTTACATCCGGGTCATCCAGGCTATG | 2.76
CGAACTAGGTCAAGGGACAGTGAAAGGCGACGTA | 1.33
CCTAGCAGGCCAATCTAGGTCACTCAAGGCTTGA | 1.24
ACGCGGAGGACAAAGGTCAGAGCTACGCCAGTGA | 3.19
ACTTACGGGTCTACGAGGTTATAGCACGCGTATA | 0.819
AGAATGAGGTCACCAAAGATCAGGGAAACGCTTG | 5.13
TATACAGGGTCAAAGGCCAAAGTACGAATGTCGA | 5.4
CAAACTAGGTCACAAAAGGTCAAAGTCGAATGAC | 7.76
CAGCATAGGTCAGGGCCAGTATAGGAGGAACGTT | 1.98
TCGCCTAGGTCATGGGCCAGTATACCACGCGAAC | 2.29
CCTTACGGGTCACTCCAGGTTATATCATCGGAGT | 5.38
CCGAGTTGGTCAAGGTCACACACGCTATAGGTAC | 3.66
AACGAAAGGTCGAAGGTGAGTATACCCACCCGAA | 3.06
CGAACTAGGTCACCCAGGACAGTGAATACATTGA | 1.93

Sequence | PBM binding z-score
TCTCGGAGGACACTAAAGGTCAGAGCTCGACATC | 3.73
CGTCCAAGGTCAAGGTCAATGAAAGAGACTCGAA | 4.94
CGTCCAAGGTCATATGAGGTCAGTGAAGACAGAT | 6.58
CGAACTAGGTCTAAGGACAGTGAAAGGCGACGTA | -0.844
TGTCAAAGTTCAAAGGTGACGTAAGTATCCACAC | 5.06
CCTTACGGGTCACTGACAGGTTATAGCGTTTGGA | 3.4
TCTAGTTGGTCACGGAGGACACACACGACGGGTA | 0.424
AGAATGAGGTTAAGTTCAGGGAAACAGAATACAT | 2.78
TTACCAAGGTCAAGGTCGTTGATCCCTCTGTAGA | 5.02
AAAACAGGGTCATCGTAGGCCAGAGTACGCACAG | 4.8
CCAACTGGGCCAAAAAGGTCATTGATGCCGATAA | 4.36
TCTCGGAGGACACCAAAGGTCAGAGCTCGACATC | 3.46
CGTCAAAGTTCAAGGTCACGTAACAGAAAGCAGC | 5.52
CGTCAAAGTTCAACTGAGGTAACGTAAAGCACGC | 4.09
ATCGAAAGGTCGACGAGGTGAGTAAACACCGTTT | 2.87
CGTCAAAGATCAAGGTAACGTAACAGAAAGCAGC | 0.0744
AGCGAAAGGTCGAGGTGAGTATAGAGAAAGGGAA | 2.7
CGAACGAGGTCATTGACAGGACAGTGAATAGTAA | 5.01
TCTAGTTGGTCACGGAGGTCCCACACGACGGGTA | 0.167
CCTAGTTGTTCAGGAGGTCACACACCGGATATGA | 3.76
